Values without a mark were called inactive. Entries that show only a call come without a potency. The source made the active and inactive calls. The call rests on the fitted dose curve.
These compounds were tested against Estrogen receptor (Homo sapiens) (UniProt P03372) (assay: qHTS assay to identify small molecule agonists of the estrogen receptor alpha (ER-alpha) signaling pathway in the presence of an antagonist (AID 1259383; further: nearly all actives have a fitted effect of over 15% in size; on activation: top concentration of the series differs between compounds)). Conditions: VM7Luc4E2 cells, ERE-luciferase, +ICI-182,780, 22 h; series mostly up to 92.4 µM.
Chain of Estrogen receptor (Homo sapiens) (P03372 whole entry, looked up): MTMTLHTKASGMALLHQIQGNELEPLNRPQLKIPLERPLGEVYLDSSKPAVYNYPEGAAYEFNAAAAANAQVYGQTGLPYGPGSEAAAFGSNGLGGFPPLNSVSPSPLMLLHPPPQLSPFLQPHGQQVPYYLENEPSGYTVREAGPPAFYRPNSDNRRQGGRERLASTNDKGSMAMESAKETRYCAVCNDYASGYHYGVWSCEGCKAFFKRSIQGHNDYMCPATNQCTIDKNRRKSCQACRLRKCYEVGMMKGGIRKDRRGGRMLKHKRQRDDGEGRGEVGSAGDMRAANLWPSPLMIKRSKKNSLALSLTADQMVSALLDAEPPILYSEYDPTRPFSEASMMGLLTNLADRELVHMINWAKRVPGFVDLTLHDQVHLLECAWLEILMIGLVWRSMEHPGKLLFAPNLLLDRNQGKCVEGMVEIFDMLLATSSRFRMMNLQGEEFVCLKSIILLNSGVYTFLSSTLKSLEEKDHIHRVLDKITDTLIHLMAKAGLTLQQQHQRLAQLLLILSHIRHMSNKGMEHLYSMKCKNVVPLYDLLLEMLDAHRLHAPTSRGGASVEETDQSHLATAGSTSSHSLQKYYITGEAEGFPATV
Excerpt: National Center for Advancing Translational Sciences [NCATS] NIH Chemical Genomics Center [NCGC] U.S. Environmental Protection Agency [EPA] National Institutes of Environmental Health Sciences [NIEHS] National Toxicology Program [NTP] Assay overview: Estrogen receptor (ER), a member of nuclear hormone receptor plays an important role in development, metabolic homeostasis and reproduction. Two subtypes of ER, ER-alpha and ER-beta, have similar expression patterns with some uniqueness in both types. Endocrine disrupting chemicals (EDCs) and their interactions with steroid hormone receptors like ER causes disruption of normal endocrine function. Therefore, it is important to understand the effect of environmental chemicals in ER signaling pathway. For identifying ER agonists, VM7Luc4E2 cell line has been used in the current assay. VM7Luc4E2 cell line (provided by Denison MS, University of California) endogenously expresses full-length ER-alpha and is stably transfected with a plasmid containing four estrogen responsive elements (ERE) upstream of a luciferase reporter gene. This current screening for measuring luciferase reporter gene activity using VM7Luc4E2 cells against Tox21 10K library collection is a confirmation study on agonist mode screening in presence of ER-antagonist (ICI-182,780) at 10.0nM final concentration.
Assay Protocol Summary: VM7Luc4E2 cells were cultured in phenol red free assay medium containing 10% charcoal stripped FBS for 5 days prior to the assay. The cells were dispensed at 4,000 cells in 4uL of assay medium per well into white wall/solid-bottom 1536-well plates (Corning Life Sciences, Corning, NY) using a Multidrop Combi (Thermo Fisher Scientific Inc., Waltham, MA) dispenser. After the assay plates were incubated at 37C and 5% CO2 for 24hr, 1uL of 10.0nM (final concentration) ICI-182,780 or assay buffer was added using two separate tips of Flying Reagent Dispenser (FRD, Aurora Discovery, San Diego, CA). Then 23nL of compounds dissolved in DMSO at 15 concentrations and positive controls or DMSO only was transferred to the assay plates by a Pintool station (Wako, San Diego, CA). The assay plates were incubated at 37C and 5% CO2 for 22hr. For luciferase read, 4uL/well ONE-Glo reagent (Promega Corporation, Madison, WI) was added to each well using FRD and after 30min incubation at room temperature, luminescence signal was measured on ViewLux plate reader (PerkinElmer, Shelton, CT).
Potency means the concentration at half of the fitted maximal effect.

Structure (SMILES)	Potency	activation
O=C(C1CCCCC1)N1CC(=O)N2CCCc3ccccc3C2C1 (stereo not given)	inactive	
SCCOCCOCCS	inactive	
CCCc1ccc(OC)cc1	inactive	
C=CCCC	inactive	
O=P(c1ccccc1)(c1ccccc1)c1ccccc1	inactive	
CC(C)C/C=C(\C=O)c1ccccc1	inactive	
NC(=O)c1cc[n+](CC2=C(C(=O)[O-])N3C(=O)[C@@H](NC(=O)Cc4cccs4)[C@H]3SC2)cc1	inactive	
Cc1ccc(Cl)c(OCC(O)CNC(C)(C)C)c1 (stereo not given)	inactive	
CCC(C(=O)O)c1ccc(N2Cc3ccccc3C2=O)cc1 (stereo not given)	inactive	
C1=COCCC1	inactive	
S=c1[nH][nH]c(=S)s1	inactive	
CCCC1CCOC(C)S1 (stereo not given)	inactive	
O=C(OCCCCCOC(=O)c1ccccc1)c1ccccc1	inactive	
CC(=O)Nc1cccc(N)c1	inactive	
C=Cc1ccc(C=C)cc1	inactive	
Cc1ccc(NC(=O)c2ccc(CN3CCN(C)CC3)cc2)cc1Nc1nccc(-c2cccnc2)n1	inactive	
Cc1cc(C)c(C)c(O)c1	inactive	
O=C(O)c1ccc2cc(O)ccc2c1	inactive	
CC1(C)[C@@H]2CC[C@]3(C2)[C@@H]1C(=O)CCC3(C)C	inactive	
NC(=O)c1ccccc1	inactive	

Structure (SMILES)	Potency	activation
O=C(O)c1c2ccccc2cc2ccccc12	inactive	
O=C(O)c1ccc2c(c1)nc(C(=O)NC1CCN(C3CC3)CC1)n2Cc1cc(-c2ccc(Cl)s2)on1		1.43% [at 19 µM]
CCCCCCCCCCCCCCCCCCCl		0.705% [at 8.39 µM]
O=C(OCCN1CCOCC1)c1cccnc1Nc1cccc(C(F)(F)F)c1	inactive	
CC(C)NC(=O)c1ccccc1N	inactive	
CC1(C)CC(=O)CC(C)(C)N1	inactive	
Clc1cccc(C(c2ccc3nc[nH]c3c2)n2ccnc2)c1 (stereo not given)	inactive	
CC(C)(C)N	inactive	
CCC(CC)C(=O)O	inactive	
C/C(=C\C(C)CC(C)CC(C)C)C1CC(=O)OC1=O (stereo not given)	inactive	
O=C(Cl)c1ccc(F)c(Cl)c1	864 nM (active)	
N#C[C@@H]1CC(F)(F)CN1C(=O)CNC1CC2CCC(C1)N2c1ncccn1 (stereo not given in full)	inactive	
COc1ccnc2c1CCCCC2S(=O)c1nc2ccccc2[nH]1 (stereo not given)	inactive	
Cc1c(Cl)cccc1Nc1ccccc1C(=O)O	inactive	
Cc1c(N=C=O)cccc1N=C=O	inactive	
CCCCCCCCCCCCSC#N	inactive	
Cc1cc(N)n(-c2ccccc2)n1	inactive	
O=C(O)c1cccnc1Nc1cccc(C(F)(F)F)c1	inactive	
C=CC(=O)OCCCCCCCCCC	inactive	
Cc1ccc2ccccc2c1[N+](=O)[O-]	inactive	

Source: PubChem BioAssay (Tox21)
